Results filed as inconclusive are left out. Activity calls are given as the source filed them. The call rests on the fitted dose curve; in most records, active means well fitted inhibition curve with a large enough effect; inconclusive means small, poorly fitted or top-dose-only effect; inactive means flat fitted curve, though single readings scatter.
Key:
[1] = tested on: HEK293; experiment: Cytotoxic Profiling of Annotated Libraries Using Quantitative High-Throughput Screening (AID 1296008); settings: Five cell lines viability, CellTiter-Glo ATP luminescence, 48-72 h; max response: hits give low values; further: potency means the concentration at half of the fitted maximal effect
Outline: (§1)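 Cytotoxicity was measured as CellTiter-Glo ATP luminescence, read after 10 min at room temperature. Compound treatment of the cells lasted 48 or 72 hr at 37 degrees Celsius in a qHTS format.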

[2] = tested on: HaCat; experiment: as above; settings: Five cell lines viability, CellTiter-Glo ATP luminescence, 48-72 h; max response: hits give low values
Outline: as §1

[3] = tested on: NIH3T3; experiment: as above; settings: Five cell lines viability, CellTiter-Glo ATP luminescence, 48-72 h; max response: hits give low values
Outline: as §1

[4] = tested on: HACAT; experiment: qHTS assay to identify novel small-molecules to repurpose for Merkel cell carcinoma treatment (AID 1296009); settings: MCC and control cell lines, CellTiter-Glo viability, 72 h; at 44.8 µM (top of the series) unless noted
Outline: (§2)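 After compound transfer in DMSO, plates were kept 72 hr at 37 degree celsius. Luminescent ATP signal from CellTiter-Glo served as viability measure, normalized against DMSO and no-cell controls.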

[5] = tested on: HEK293T; experiment: as above; settings: MCC and control cell lines, CellTiter-Glo viability, 72 h; at 44.8 µM (top of the series) unless noted
Outline: as §2

[6] = tested on: MCC-13; experiment: as above; settings: MCC and control cell lines, CellTiter-Glo viability, 72 h; series mostly up to 46 µM
Outline: as §2

[7] = tested on: MKL-1; experiment: as above; settings: MCC and control cell lines, CellTiter-Glo viability, 72 h; series mostly up to 46 µM
Outline: as §2

[8] = tested on: MKL-2; experiment: as above; settings: MCC and control cell lines, CellTiter-Glo viability, 72 h; series mostly up to 46 µM
Outline: as §2

[9] = tested on: MCC-26; experiment: as above; settings: MCC and control cell lines, CellTiter-Glo viability, 72 h; series mostly up to 46 µM
Outline: as §2
Further: nearly all actives have a fitted effect of over 60% in size.
On the % scale 0 is the no-effect control and ±100 the full control effect.

CC(CC(C#N)(c1ccccc1)C(C)C)N(C)C (stereo not given)
inactive: outcome [1] | outcome [2] | outcome [3] | outcome [4] | outcome [5] | Potency [6] | Potency [7] | Potency [8]

NCC[C@H](O)C(=O)N[C@@H]1C[C@H](N)[C@@H](O[C@H]2O[C@H](CN)[C@@H](O)[C@H](O)[C@@H]2O)[C@H](O)[C@@H]1O[C@H]1O[C@H](CO)[C@@H](O)[C@H](N)[C@@H]1O
inactive: max response [1] -4.69% | outcome [2] | max response [3] -2.83% | outcome [4] inactive [at 0.588 µM] | activity change, negative = cytotoxicity [6] 1.29% [at 0.597 µM] | activity change, negative = cytotoxicity [9] 13.8% [at 0.597 µM] | activity change, negative = cytotoxicity [7] 9.09% [at 0.597 µM] | activity change, negative = cytotoxicity [8] 22.5% [at 0.597 µM]

CC(C)(C)CC(=O)OCC(=O)[C@@]1(O)CC[C@H]2[C@@H]3CCC4=CC(=O)C=C[C@]4(C)[C@H]3[C@@H](O)C[C@@]21C
active: Potency [1] 15 µM
inactive: outcome [2] | max response [3] -9.28% | outcome [4] | Potency [6] | Potency [9] | Potency [7]

CCCCCCn1c(=O)c2c(ncn2C)n(C)c1=O
inactive: max response [1] -1.62% | outcome [2] | max response [3] 1.26% | outcome [4] | Potency [6] | Potency [9] | Potency [7] | Potency [8]

CCCCN(CCN(CCCC)C(=O)N1CCOCC1)C(=O)N1CCOCC1
inactive: max response [1] -9.35% | outcome [2] | max response [3] -9.41% | outcome [4] | Potency [6] | Potency [9] | Potency [7]

O=C1CC2(CCCC2)CC(=O)N1
inactive: max response [1] 4.63% | outcome [2] | outcome [3] | outcome [4] | Potency [6] | Potency [9] | Potency [7] | Potency [8]

O=C(O)c1ccccc1Nc1cc(Cl)ccc1C(=O)O
inactive: max response [1] -2.68% | outcome [2] | max response [3] -15.4% | outcome [4] inactive [at 17.4 µM] | Potency [6] | Potency [9] | Potency [7]

COc1ccc2cc(C=O)ccc2c1
inactive: max response [1] 0.484% | outcome [2] | max response [3] 2.35% | outcome [4] | Potency [6] | Potency [9] | Potency [7] | Potency [8]

CCN(CC)C(=O)C1CN2CCc3cc(OC)c(OC)cc3C2CC1OC(C)=O (stereo not given)
inactive: outcome [1] | outcome [2] | max response [3] -5.34% | outcome [4] | outcome [5] | Potency [6] | Potency [7] | Potency [8]

COCCc1ccccn1
inactive: max response [1] -0.362% | outcome [2] | outcome [3] | outcome [4] | Potency [6] | Potency [9] | Potency [7] | Potency [8]

CC(Oc1c(Cl)cccc1Cl)C1=NCCN1 (stereo not given)
inactive: max response [1] 4.99% | outcome [2] | max response [3] 3.55% | outcome [4] | Potency [6] | Potency [9] | Potency [7] | Potency [8]

N=C(N)c1ccc(OCCCOc2ccc(C(=N)N)cc2)cc1
inactive: outcome [2] | outcome [3] | outcome [4] | Potency [6] | Potency [9] | Potency [7] | Potency [8]
active: Potency [1] 7.5 µM

Cc1cc(O)c(C)c(C)c1O
inactive: outcome [1] | outcome [2] | outcome [3] | outcome [4] | outcome [5] | Potency [6] | Potency [7] | Potency [8]

COc1ccc2c(c1)c(CC(=O)OC/C=C(\C)CC/C=C(\C)CCC=C(C)C)c(C)n2C(=O)c1ccc(Cl)cc1
inactive: max response [1] -3.27% | outcome [2] | max response [3] 4.12% | outcome [4] | Potency [6] | Potency [9] | Potency [7]

C=C(C)C(=O)OCC(O)CO (stereo not given)
inactive: max response [1] -5.25% | outcome [2] | max response [3] 4.75% | outcome [4] | Potency [6] | Potency [9] | Potency [7] | Potency [8]

CCCC(=O)OCOC(=O)C1=C(C)NC(C)=C(C(=O)OC)C1c1cccc(Cl)c1Cl (stereo not given)
inactive: max response [1] 0.879% | outcome [2] | max response [3] 0.493% | outcome [4] | Potency [6] | Potency [9] | Potency [7] | Potency [8]

O=C1Cc2cc(Cl)ccc2N1
inactive: max response [1] -3.82% | outcome [2] | max response [3] 3.19% | outcome [4] | Potency [6] | Potency [9] | Potency [7]

N#CSCC(=O)O
inactive: max response [1] 0.303% | outcome [2] | outcome [3] | outcome [4] | Potency [6] | Potency [9] | Potency [7]

CC(C)OP(=O)(CP(=O)(OC(C)C)OC(C)C)OC(C)C
inactive: max response [1] -0.755% | outcome [2] | max response [3] -2.18% | outcome [4] | Potency [6] | Potency [9] | Potency [7] | Potency [8]

COc1cc2c(cc1OC)C(=O)CC2
inactive: max response [1] 3.36% | outcome [2] | outcome [3] | outcome [4] | Potency [6] | Potency [9] | Potency [7] | Potency [8]

CCOC(=O)c1cc(=O)c2c(OCC(COc3cccc4oc(C(=O)OCC)cc(=O)c34)OC(=O)[C@@H](N)CCCCN)cccc2o1
inactive: max response [1] 4.3% | outcome [2] | outcome [3] | outcome [4] | Potency [6] | Potency [9] | Potency [7]

Cc1cc(O)c2c(O)c3c(O)cccc3cc2c1
inactive: max response [1] -2.16% | outcome [2] | max response [3] -2.19% | outcome [4] | Potency [6] | Potency [9] | Potency [7] | Potency [8]

COC(=O)c1cc(S(N)(=O)=O)ccc1OC
inactive: max response [1] 4.21% | outcome [2] | outcome [3] | outcome [4] | Potency [6] | Potency [9] | Potency [7] | Potency [8]

CN1CC(=O)N2[C@H](c3ccc4c(c3)OCO4)c3[nH]c4ccccc4c3C[C@@H]2C1=O
inactive: max response [1] -4.29% | outcome [2] | max response [3] 3.47% | outcome [4] | Potency [6] | Potency [9] | Potency [7] | Potency [8]

Cc1cccc(C)c1NC(=O)c1ccc(N)cc1
inactive: max response [1] -2.32% | outcome [2] | outcome [3] | outcome [4] | Potency [6] | Potency [9] | Potency [7] | Potency [8]

CC(=O)O[C@@H]1CC2C3CCc4cc(OC(=O)c5ccccc5)ccc4C3CCC2(C)[C@H]1OC(C)=O (stereo not given in full)
inactive: outcome [1] | outcome [2] | max response [3] 3.57% | outcome [4] | outcome [5] | Potency [6] | Potency [7] | Potency [8]

CCOC(=O)C(O)c1ccccc1 (stereo not given)
inactive: outcome [1] | outcome [2] | max response [3] 0.37% | outcome [4] | outcome [5] | Potency [6] | Potency [7] | Potency [8]

O=C(CCCl)NCc1ccccc1
inactive: max response [1] -4.62% | outcome [2] | outcome [3] | outcome [4] | Potency [6] | Potency [9] | Potency [7] | Potency [8]

Cc1oc(-c2ccccc2)nc1CCC(=O)c1ccc(CC2SC(=O)NC2=O)cc1 (stereo not given)
inactive: outcome [1] | outcome [2] | max response [3] -0.446% | outcome [4] | outcome [5] | Potency [6] | Potency [7] | Potency [8]

Cc1ccc(/C=N/n2c(-c3ccccc3)csc2=S)cc1
inactive: max response [1] 1.19% | outcome [2] | max response [3] -3.86% | outcome [4] | Potency [6] | Potency [9] | Potency [7]

CC(=O)N(c1onc(C)c1C)S(=O)(=O)c1ccc(N)cc1
inactive: max response [1] 4.9% | outcome [2] | max response [3] -5.11% | outcome [4] | Potency [6] | Potency [9] | Potency [7] | Potency [8]

O=C(O)c1ccc(OCCN2CCCCC2)cc1
inactive: max response [1] -3.98% | outcome [2] | max response [3] 1.34% | outcome [4] | Potency [6] | Potency [9] | Potency [7] | Potency [8]

Cc1coc2ccccc2c1=O
inactive: max response [1] 3.92% | outcome [2] | outcome [3] | outcome [4] | Potency [6] | Potency [9] | Potency [7] | Potency [8]

CCCC(CCC)(C(=O)OCC)C(=O)OCC
inactive: max response [1] 2.87% | outcome [2] | max response [3] 4.44% | outcome [4] | Potency [6] | Potency [9] | Potency [7] | Potency [8]

CCOc1ncc(F)c(=O)[nH]1
inactive: max response [1] -0.0366% | outcome [2] | max response [3] -1.34% | outcome [4] | Potency [6] | Potency [9] | Potency [7] | Potency [8]

CNC(=O)c1c(I)c(NC(C)=O)c(I)c(C(=O)O)c1I
inactive: max response [1] -7.17% | outcome [2] | max response [3] 0.318% | outcome [4] | Potency [6] | Potency [9] | Potency [7] | Potency [8]

Cc1oc(=O)oc1COC(=O)[C@@H]1N2C(=O)[C@@H](NC(=O)[C@H](N)c3ccccc3)[C@H]2SC1(C)C
inactive: max response [1] -0.753% | outcome [2] | max response [3] -3.48% | outcome [4] | Potency [6] | Potency [9] | Potency [7] | Potency [8]

O=C(O)c1cn(C2CC2)c2cc(Cl)c(F)cc2c1=O
inactive: max response [1] -5.06% | outcome [2] | outcome [3] | outcome [4] | Potency [6] | Potency [9] | Potency [7] | Potency [8]

COCCOCC(OC)OC
inactive: max response [1] -49.7% | outcome [2] | max response [3] 1.4% | outcome [4] | Potency [6] | Potency [9] | Potency [7] | Potency [8]

COc1ccccc1N1CCN(CC(O)COc2cc(OC)c(OC)c(OC)c2)CC1 (stereo not given)
inactive: max response [1] 2.4% | outcome [2] | max response [3] -5.07% | outcome [4] | Potency [6] | Potency [9] | Potency [7] | Potency [8]

C/C(=N/NC(=O)c1ccncc1)C(=O)O
inactive: max response [1] 2.14% | outcome [2] | max response [3] 0.247% | outcome [4] | Potency [6] | Potency [9] | Potency [7] | Potency [8]

Cc1cc(CCCOc2c(C)cc(-c3noc(C(F)(F)F)n3)cc2C)on1
inactive: max response [1] -24.5% | outcome [2] | outcome [3] | outcome [4] | Potency [6] | Potency [9] | Potency [7] | Potency [8]

CC(=O)Nc1c(I)c(NC(C)=O)c(I)c(C(=O)O)c1I
inactive: max response [1] 2.17% | outcome [2] | max response [3] 4.63% | outcome [4] | Potency [6] | Potency [9] | Potency [7] | Potency [8]

Cc1cccc(OCC(O)CNC(C)(C)C)c1C (stereo not given)
inactive: max response [1] -11.8% | outcome [2] | max response [3] 0.115% | outcome [4] | Potency [6] | Potency [9] | Potency [7] | Potency [8]

O=C(COCCOCCOCC(=O)Nc1c(I)cc(I)c(C(=O)O)c1I)Nc1c(I)cc(I)c(C(=O)O)c1I
inactive: max response [1] 0.699% | outcome [2] | max response [3] 4.72% | outcome [4] | Potency [6] | Potency [9] | Potency [7] | Potency [8]

CN(C)CCN(Cc1ccsc1)c1ccccn1
inactive: max response [1] -3.25% | outcome [2] | outcome [3] | outcome [4] | Potency [6] | Potency [9] | Potency [7] | Potency [8]

— PubChem BioAssay (NCATS)
